# In the library only some 4.5% were active in any assay of this set; here they are far more common.
# DAX1 inh-1: DAX1 (NR0B1) inhibitors, primary screen, cell-based, HEK293, Gal4-DAX1, luciferase luminescence. Nuclear receptor subfamily 0 group B member 1 (Homo sapiens), P51843. inhibition, % at 6.75 µM. 340,000 compounds, 0.99% hits. HEK293 Gal4-DAX1 luciferase reporter;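 active means inhibition above the mean over all tested compounds plus 3 SD, cut at about 4.2% in these data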;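 further: 0% = DAX1-transfected cells with DMSO and 100% = empty-vector control cells with DMSO; inhibition shows as a rise in luminescence from relieved DAX1 repression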
# Target sequence (P51843 207-470 limits assumed): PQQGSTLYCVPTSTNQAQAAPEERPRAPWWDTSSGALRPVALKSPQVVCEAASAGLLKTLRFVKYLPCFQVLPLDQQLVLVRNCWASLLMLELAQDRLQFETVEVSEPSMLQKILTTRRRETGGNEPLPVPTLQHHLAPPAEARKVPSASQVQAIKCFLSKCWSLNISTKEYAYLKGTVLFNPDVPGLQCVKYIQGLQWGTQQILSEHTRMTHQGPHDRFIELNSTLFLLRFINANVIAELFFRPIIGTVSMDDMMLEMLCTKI
# hcDAF-12 act: H. contortus DAF-12 nuclear receptor activators, primary screen, cell-based, luminescence, HEK293, lit1-tk-luc reporter; AID 652067, 2013; 370,000 compounds, 1.4% hits; activation, % at 6.8 µM; HEK293 hcDAF-12 lit1-tk-luc reporter; 0% DMSO, 100% Δ7-dafachronic acid;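 active means activation above the mean of all tested compounds plus 3 SD, cut at about 5.5% in these data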;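 further: 100% = response to 3 µM Δ7-dafachronic acid high control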
# ssDAF12 agonist: S. stercoralis DAF-12 nuclear receptor activators, primary screen, cell-based, luminescence, HEK293, GRIP1 co-expression, lit1-tk-luc; Nuclear hormone receptor DAF-12 (Strongyloides stercoralis); HEK293 ssDAF-12/GRIP1 lit1-tk-luc reporter; % of 3 µM dafachronic acid response; activation, % at 6.8 µM; 370,000 compounds, 1% hits; AID 652126, 2013;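 active means activation above the mean over all tested compounds plus 3 SD, cut at about 0.9% in these data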;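 further: 0% = DMSO-only wells and 100% = 3 µM delta7-dafachronic acid wells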
# DAX1 inh-2: DAX1 (NR0B1) inhibitors on StAR promoter, primary screen, cell-based, luminescence, SF-1 (NR5A1), full-length DAX-1. inhibition, % at 6.8 µM. AID 652010, 2013. 370,000 compounds, 1.1% hits. HEK293T StAR-luciferase reporter, SF-1/DAX-1 repression relief;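 active means inhibition above the mean over all tested compounds plus 3 SD, cut at about 3.6% in these data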;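 further: 0% = DAX-1 cells with DMSO and 100% = cells lacking DAX-1 with DMSO; higher inhibition means more luminescence from relief of DAX-1 repression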
# hgDAF12 agonist: H. glycines DAF-12 receptor agonists, primary screen, cell-based, luminescence, HEK293, GAL4 fusion, UAS-luciferase | Nuclear hormone receptor DAF-12 (Heterodera glycines), GAL4 fusion | HEK293 GAL4-hgDAF12 UAS-luciferase reporter, agonist luminescence; normalized to butyrate control | activation, % at 6.8 µM | 370,000 compounds, 1.8% hits;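 active means activation above a cutoff set at the mean of all screened compounds plus 3 SD, cut at about 10% in these data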;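 further: 0% = DMSO wells and 100% = sodium butyrate wells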
# FXN GAA850 act: FXN promoter activators, primary screen, cell-based, luciferase luminescence, HEK293 lucGAA850 | 360,000 compounds, 0.56% hits | AID 540364, 2011 | HEK293 lucGAA850 FXN promoter luciferase reporter, 24 h; percent of 10 µM SAHA response | activation, % at 6 µM;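 active means activation above the average of all compounds screened plus 3 SD, cutoff fixed separately per campaign, cut at about 7.5% in these data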;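 further: 0% = DMSO wells and 100% = 10 µM SAHA wells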
# GAA30 counter: GAA30 FXN promoter activators, confirmation, counter-screen for GAA850 frataxin promoter activator project, cell-based, luminescence, HEK293, lucGAA30, triplicate | shares compounds with FXN GAA850 act | HEK293 lucGAA30 FXN promoter luciferase, 24 h; DMSO = 0%, 5 µM ipriflavone = 100% | activation, % at 6 µM | 1,900 compounds, 66% hits;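 active means mean activation above the mean of solvent-only control wells plus 3 SD, cut at about 22% in these data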;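 further: counterscreen of GAA850 promoter hits where activity marks nonselective or luminescence artifacts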
# GAA850 confirm: FXN GAA850 promoter activators in reporter cells, confirmation, cell-based, luminescence, HEK293 lucGAA850, triplicate; shares compounds with FXN GAA850 act; 1,900 compounds, 86% hits; activation, % at 6 µM; HEK293 lucGAA850 FXN promoter luciferase reporter, 24 h; 100% = activation by SAHA;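 active means mean activation above a set limit taken from the primary screen, cut at about 8% in these data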;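 further: 0% = DMSO wells and 100% = 10 µM SAHA wells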
# The depositor's hits bear a star; . = no result shown.
SMILES,DAX1 inh-1,hcDAF-12 act,ssDAF12 agonist,DAX1 inh-2,hgDAF12 agonist,FXN GAA850 act,GAA30 counter,GAA850 confirm
Cn1ccnc1C(O)c1ccc(OCc2ccccc2)cc1 (stereo unspecified),1.6,1.0,-1.2,-0.4,3.1,7.7*,57.8*,18.0*
COC(=O)C[C@@H]1C=C[C@H](NC(=O)Nc2ccc(OC)cc2)[C@@H](CO)O1,.,-0.5,-0.3,-0.7,6.8,.,.,.
CC(C)c1ccc2c(c1)C1(NN=C(c3ccccc3)S1)C(=O)N2 (stereo unspecified),-0.5,3.0,-0.8,-1.5,5.5,7.9*,-78.5,-22.2
COc1ccc(C(CNC(=O)Cc2cc(OC)c(OC)c(OC)c2)N2CCCC2)cc1 (stereo unspecified),-1.8,0.8,-1.4,0.0,0.4,-0.4,.,.
CC[n+]1c(C)cc(C)n1-c1ccccc1,1.4,0.9,-0.8,-0.6,1.7,-1.5,.,.
CC(C)(C)n1c(O)c2ccc(C(=O)N=NC(=O)c3ccccc3)cc2c1O,-0.1,0.3,-0.2,-1.6,0.5,0.8,.,.
CCCC1CCC2(CC1)CCC2OC(=S)Nc1ccccc1Cl (stereo unspecified),.,-2.4,-1.0,.,2.4,.,.,.
CCOC(=O)c1c(CN2CCN(CCO)CC2)n(C)c2cc(Br)c(OC)cc12,-0.4,1.2,-2.1,-0.1,1.9,8.2*,23.4*,17.7*
CC(CCN1CCC(C(O)(c2ccccc2)c2ccccc2)CC1)Oc1ccc(F)cc1 (stereo unspecified),.,0.6,-0.4,0.4,0.0,.,.,.
COC(=O)c1cc2c(c3c4ccccc4n(S(=O)(=O)c4ccc(OC)cc4)c13)C(=O)N(Cc1ccccc1OC)C2,.,1.2,-0.1,-0.4,0.1,.,.,.
O=C1CCCC2=C1C(c1ccsc1)CC(=O)N2c1ccccc1F (stereo unspecified),0.1,-0.6,-1.2,-0.2,-2.6,0.9,.,.
O=C(/C=N\O)NCCCNCc1ccccc1,-0.1,-0.8,-1.4,0.2,0.0,20.9*,26.1*,9.0*
CC(=O)Oc1ccccc1C(=O)C=Cc1cccc([N+](=O)[O-])c1,-3.4,-0.1,-0.8,-4.1,-11.7,16.8*,-50.5,22.0*
CCOC(=O)c1c(C)[nH]c(C(=O)OCCOc2ccccc2C)c1C,3.0,3.7,-0.2,3.2,10.9*,9.5*,98.1*,25.8*
COc1ccc(NCc2ccsc2)cc1,-0.1,0.5,-0.5,0.5,1.4,0.4,.,.
COc1ccc(/C=C2\OC(=O)c3c(OC)cccc32)cc1OC,0.9,0.4,-0.6,3.5,9.6,10.5*,111.4*,45.2*
CCOC(=O)/C(C#N)=C/Nc1ccccc1OC,1.6,2.5,0.1,0.9,12.8*,8.0*,91.8*,28.5*
Fc1cccc(-n2cc(-c3ccccc3)c3c(=S)nc[nH]c32)c1,-1.1,-3.5,-0.8,-0.7,0.1,7.9*,-12.1,18.5*
Cc1cnc(N=Nc2ccccc2)[nH]1,1.0,1.1,-0.4,-0.4,-0.7,7.7*,100.5*,27.9*
Cc1ccc(Cn2nnc3c2-c2cc(F)ccc2S(=O)(=O)N(C(C)(C)C)C3)cc1,.,-1.7,-0.2,0.3,-3.3,.,.,.

# Source: PubChem BioAssay (The Scripps Research Institute Molecular Screening Center)
